Data on 21 compounds can be found in PubChem BioAssay (EPA / NIEHS).

Each structure is given as a SMILES string. The source made the active and inactive calls. Rule for the calls: active = hit-call score of the fitted dose curve at least 0.9, where 1 is the maximum; inactive = score below 0.9.

A short description of the assay: STM_H9_CystineISnorm_perc: Stemina devTOX quickPredict H9 human embryonic stem cell (hESC)-based Assay for Cystine (CYSS) Metabolite Biomarker, Normalized (AID 2283713). From the text:
STM_H9_secretome utilizes undifferentiated H9 cells to measure relative changes in two metabolites, ornithine (ORN) and cystine (CYSS) in the secretome, targeting a critical drop in the ORN/CYSS ratio as a biomarker for developmental toxicity.STM_H9_CystineISnorm_perc is one of 10 components calculated in the STM_H9_secretome assay. It measures the integrated area of the endogenous cystine normalized to the spiked-in isotopically labeled standard and to the median value of the 0.1% DMSO neutral control treatment using UPLC-HRMS technology.Data from the assay component STM_H9_CystineISnorm_perc was analyzed at the assay endpoint STM_H9_CystineISnorm_perc in the positive analysis fitting direction relative to DMSO as the negative control and baseline of activity. Using a type of binding reporter, gain or loss-of-signal activity can be used to understand relative metabolite change.
H9 hESCs maintained in a pluripotent state were exposed to test compound for 72h with chemical replenishment with media replacement every 24h. Cell-conditioned media from the final 24-h treatment period was collected for analysis of the targeted biomarker, and cell viability of the corresponding cell layer was assessed. The chemical library was tested in blinded fashion. Each test plate included 1uM Methotrexate (MTX; Selleck Chemicals, Houston, Texas) as a positive reference, 5 nM MTX as a negative reference, 0.1% DMSO as the neutral (vehicle) control, and sample-level media blanks.H9 cell-conditioned media from the final 24-h treatment period was collected for analysis of the targeted biomarker and cell viability was measured from the corresponding cell layer. Cell viability was measured using the CellTiter-Fluor assay (Promega, Madison, Wisconsin) based on proteolytic cleavage of a substrate to fluorescent signal proportional to the number of living cells. The cell viability Relative Fluorescence Unit (RFU) was background corrected and normalized to mean RFU of the neutral control (0.1% DMSO). The collected H9-cell-conditioned media samples were processed for targeted biomarker analysis as described (Palmer et al., 2013). Briefly, spent media samples were deproteinized (40% acetonitrile) and processed for UPLC-HRMS. Data acquisition was performed using 4 separate UPLC-HRMS systems, consisting of an Agilent 1290 Infinity LC system (Agilent Technologies) interfaced with an Agilent high-resolution mass spectrometer (models G6520A, G6520B, G6530A, and G6224A). A Waters Acquity UPLC BEH Amide column (2.1mm x 50mm, 1.7lm particle size; Waters, Milford, Massachusetts) maintained at 40C was applied for separation of metabolites using a 6.5min solvent gradient with 0.1% formic acid in water and 0.1% formic acid in acetonitrile (1.0ml/min flow rate). Data were acquired using MassHunter Acquisition software (version B 04.00, Agilent Technologies). The extracted ion chromatogram (EIC) areas for ORN, CYSS, and their respective spike-in C13-standards were determined using the Agilent MassHunter Quantitative Analysis software, version B.05.00 or newer (Agilent Technologies), and data were normalized as described in Palmer et al. (2017).
Take `OCCNCCO`: the AC50 is 22.2 µM (active).

For the compound `CCCC(CCC)C(=O)O`, the AC50 is 242 µM (active).

Regarding `Cn1cc[nH]c1=S`, the AC50 was 37.7 µM (active).

In the case of `CC(C)C(=O)Nc1ccc([N+](=O)[O-])c(C(F)(F)F)c1`, the concentration at half-maximal activity (AC50) is 31.6 µM (active).

Regarding `Cn1c(=O)c2[nH]cnc2n(C)c1=O`, the outcome was inactive.

`C[C@]12C=CC(=O)C=C1CC[C@H]1[C@@H]3C[C@@H](O)[C@](O)(C(=O)CO)[C@@]3(C)C[C@H](O)[C@@]12F`: the outcome was inactive.

In the case of `COS(C)(=O)=O`, the AC50 is 62.6 µM (active).

Take `COc1cc2c(c(OC)c1OC)-c1ccc(OC)c(=O)cc1[C@@H](NC(C)=O)CC2`: the concentration at half-maximal activity (AC50) was 0.0121 µM (active).

As to `NC(=O)N1c2ccccc2C=Cc2ccccc21`, the concentration at half-maximal activity (AC50) was 4.32 µM (active).

On to `Nc1ccn([C@@H]2O[C@H](CO)[C@@H](O)[C@@H]2O)c(=O)n1`, for which the AC50 was 0.142 µM (active).

For the compound `CC[C@H](C)C(=O)O[C@H]1C[C@H](O)C=C2C=C[C@H](C)[C@H](CC[C@@H](O)C[C@@H](O)CC(=O)O)[C@H]21`, the result was inactive.

Regarding `CCCCN1C(=O)[C@@H]([C@H](O)C2CCCCC2)NC(=O)C12CCN(Cc1ccc(Oc3ccc(C(=O)O)cc3)cc1)CC2`, the AC50 was 2.26 µM (active).

On to `CCCCCCCCCC`, for which the outcome was inactive.

For the compound `Cc1nc(-c2ccccn2)ncc1C(=O)Nn1cc(C)c2cc(F)ccc21`, the result was inactive.

With `O=c1[nH]cnc2c1ncn2[C@H]1CC[C@@H](CO)O1`, the outcome was inactive.

For the compound `NC(=O)NN=Cc1ccc([N+](=O)[O-])o1`, the outcome was inactive.

For the compound `O=C1CN(N=Cc2ccc([N+](=O)[O-])o2)C(=O)N1`, the AC50 was 5.91 µM (active).

Turning to `Cc1ncc([C@@H](CCCCCCc2ccc3c(n2)NCCC3)CC(=O)O)cn1`, the AC50 is 0.0101 µM (active).

For `CCN(CC)C(=S)SSC(=S)N(CC)CC`, the AC50 was 0.682 µM (active).

For `OC(Cn1cncn1)(Cn1cncn1)c1ccc(F)cc1F`, the outcome was inactive.

For the compound `O=S1(=O)CCCO1`, the concentration at half-maximal activity (AC50) was 83 µM (active).

Broadly, the AC50 is the midpoint of the concentration-response curve, whichever way the signal moves.
